# Experimental data from PubChem BioAssay (Tox21).
# A number with no mark means an inactive call. Inconclusive results are not listed. A call without a number means that no potency is given here. Calls of active or inactive are those of the source. Unless noted, calls come from the whole dose curve; as a rule, active = well fitted curve in the direction sought with a large enough effect in the repeat runs; inconclusive = weak or mixed curves; inactive = no such curve, though single readings can be large; an effect the other way counts as inactive or inconclusive.
# Legend:
# [1] = qHTS assay for small molecule agonists of the p53 signaling pathway (AID 651631; calls by dose curve; note: nearly all actives have a fitted effect of over 15% in size; note: potency is the fitted concentration of half-maximal effect)
# In short: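 Stably transfected HCT-116 cells (beta-lactamase behind p53 response elements) get compounds after a 5 h settling period; 16 h later at 37 °C, FRET substrate is loaded and fluorescence read after 2 h.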
# [2] = qHTS assay for small molecules that induce genotoxicity in human embryonic kidney cells expressing luciferase-tagged ATAD5 (AID 651632); note: nearly all actives have a fitted effect of over 15% in size
# In short: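 HEK293T cells carrying luciferase-tagged ATAD5 were given compound or DMSO vehicle and incubated 16 hr at 37C, 5% CO2. Luciferase activity was read after 30 min at room temperature with Amplite; a rise signals genotoxic stress.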
# [3] = qHTS assay for small molecule agonists of the p53 signaling pathway - cell viability (AID 651633; calls by dose curve;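 note: p53RE-bla HCT reporter cells with a stable beta-lactamase p53 reporter; nearly all actives have a fitted effect of over 30% in size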)
# In short: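 p53RE-bla cells, seeded at 4,000 per well and rested 5 h at 37 C/5% CO2, received compounds in DMSO for 16 h at 37 C. CellTiter-Glo was then added, and luminescence was read after 30 min at room temperature to gauge cytotoxicity.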
# [4] = qHTS assay for small molecules that induce genotoxicity in human embryonic kidney cells expressing luciferase-tagged ATAD5 - cell viability (AID 651634; calls by dose curve; note: nearly all actives have a fitted effect of over 25% in size)
# In short: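 HEK293T cells carrying luciferase-tagged ATAD5, 2,000 cells/well, exposed to compound for 15.5 hr at 37C. Viability read as live-cell protease activity by CellTiter-Fluor fluorescence after 30 min at 37C.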
# [5] = qHTS assay for small molecule disruptors of the mitochondrial membrane potential (AID 720635); note: potency is the fitted concentration of half-maximal effect
# In short: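 HepG2 cells (2,000/well) attached overnight at 37C, then took compound for 1 hr at 37C, 5% CO2. Mito-MPS dye was added for 30 min; fluorescence was read at 490/535 nm (monomers) and 540/590 nm (aggregates).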
# [6] = qHTS assay to test for compound auto fluorescence at 535 nm (green) in HepG2 cells (AID 720675)
# [7] = qHTS assay to test for compound auto fluorescence at 590 nm (red) in HEK293 cells (AID 720679)
# In short: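 Each well held 2,000 HEK293 cells in medium containing 10% dialyzed FBS. Following 4-5 hr attachment at 37C, 23 nL test compound or DMSO was added; plates sat overnight, and red fluorescence (540/590nm) was recorded.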
# [8] = qHTS assay to test for compound auto fluorescence at 535 nm (green) in HEK293 cells (AID 720680)
# [9] = qHTS assay to test for compound auto fluorescence at 460 nm (blue) in HEK293 cell free culture (AID 720681)
# In short: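 Test compounds were pinned into cell-free culture medium (DMEM with 10% FBS) and fluorescence was read directly at Ex/Em 405/460 nm. Signals were expressed as fluorescence equivalents of triamterene, with DMSO vehicle as control.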
# [10] = qHTS assay to test for compound auto fluorescence at 535 nm (green) in HEK293 cell free culture (AID 720682)
# In short: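 Using fluorescein as calibrant, autofluorescence was quantified at 485/535 nm in cell-free DMEM containing 10% FBS after pintool addition of compound or vehicle.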
# [11] = qHTS assay to test for compound auto fluorescence at 590 nm (red) in HEK293 cell free culture (AID 720683)
# In short: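 Tox21 10K library compounds were pinned into cell-free DMEM with 10% FBS and fluorescence was read at excitation 540 nm. Activity is expressed as Rose Bengal sodium equivalency.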
# [12] = qHTS assay to test for compound auto fluorescence at 590 nm (red) in HepG2 cell free culture (AID 720684)
# In short: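 Red fluorescence (540 nm excitation, 590 nm emission) was measured after compound transfer into cell-free MEM supplemented with 10% FBS. Values are equivalencies against Rose Bengal sodium.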
# [13] = molecular target: Glucocorticoid receptor (Homo sapiens) (UniProt P04150); assay: qHTS assay to identify small molecule agonists of the glucocorticoid receptor (GR) signaling pathway (AID 720691; active = well fitted activation curve with a large enough effect in the signal ratio in the repeat runs, not every such curve was filed as active; the % refers to the signal ratio; note: potency is the fitted concentration of half-maximal effect); settings: GR-bla HeLa, beta-lactamase reporter ratio, 18 h; activation: at 62.4 µM (top of the series)
# In short: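 GR-bla HeLa cells carrying a GRE-driven beta-lactamase reporter, exposed to compounds for 18 h at 37 C. Reporter activation read as fluorescence after 2 h with LiveBLAzer B/G FRET substrate at room temperature.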
# [14] = qHTS assay for small molecule disruptors of the mitochondrial membrane potential - cell viability (AID 720634; calls by dose curve; note: nearly all actives have a fitted effect of over 20% in size; note: potency is the fitted concentration of half-maximal effect;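 for activity change, negative = cytotoxicity: human HepG2 liver cancer cells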)
# In short: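 HepG2 cells, 2,000 per well, attached overnight, then treated 1 hr at 37 C, 5% CO2. Viability read as ATP by CellTiter-Glo luminescence after 30 min at room temperature. Read in the same wells as the m-MPI membrane-potential dye assay.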
# [15] = qHTS assay to test for compound auto fluorescence at 460 nm (blue) in HEK293 cells (AID 720678)
# In short: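 Cells were seeded and left to adhere for 4-5 hr at 37C. Compounds were then pin-transferred. After an overnight incubation at 37C under 5% CO2, intrinsic fluorescence at 405/460 nm was measured and referenced to triamterene.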
# [16] = qHTS assay to test for compound auto fluorescence at 460 nm (blue) in HepG2 cell free culture (AID 720685)
# In short: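 Compound (23 nL) or DMSO pinned into cell-free MEM with 10% FBS; blue fluorescence read at 405/460 nm excitation/emission, expressed as auto-fluorescence equivalency to triamterene.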
# [17] = qHTS assay to test for compound auto fluorescence at 535 nm (green) in HepG2 cell free culture (AID 720686)
# [18] = qHTS assay to test for compound auto fluorescence at 460 nm (blue) in HepG2 cells (AID 720687)
# In short: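 Cells (2,000/well in MEM with 10% FBS) attached overnight at 37 C, then were exposed to compound or DMSO for 1 hr at 37 C, 5% CO2. Fluorescence read at Ex/Em 405/460 nm, expressed as triamterene-equivalent signal.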
# [19] = molecular target: Glucocorticoid receptor (Homo sapiens) (UniProt P04150); assay: qHTS assay to identify small molecule antagonists of the glucocorticoid receptor (GR) signaling pathway (AID 720692; active = well fitted inhibition curve with a large enough effect in the signal ratio in the repeat runs, not every such curve was filed as active; the % refers to the signal ratio; note: potency is the fitted concentration of half-maximal effect)
# In short: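 GR-bla HeLa cells carrying a GRE-driven beta-lactamase reporter received compound after 4 h plating, then dexamethasone (5 nM final). After 18 h at 37C, the FRET substrate was loaded for 2 h at room temperature and fluorescence read.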
# [20] = qHTS assay to test for compound auto fluorescence at 590 nm (red) in HepG2 cells (AID 720674)
# In short: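 Compound auto-fluorescence is scored relative to Rose Bengal sodium, measured at 540/590 nm in live HepG2 cultures after 1 hr compound contact (37 C, 5% CO2).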
# Glucocorticoid receptor (Homo sapiens), sequence (P04150 whole entry, looked up): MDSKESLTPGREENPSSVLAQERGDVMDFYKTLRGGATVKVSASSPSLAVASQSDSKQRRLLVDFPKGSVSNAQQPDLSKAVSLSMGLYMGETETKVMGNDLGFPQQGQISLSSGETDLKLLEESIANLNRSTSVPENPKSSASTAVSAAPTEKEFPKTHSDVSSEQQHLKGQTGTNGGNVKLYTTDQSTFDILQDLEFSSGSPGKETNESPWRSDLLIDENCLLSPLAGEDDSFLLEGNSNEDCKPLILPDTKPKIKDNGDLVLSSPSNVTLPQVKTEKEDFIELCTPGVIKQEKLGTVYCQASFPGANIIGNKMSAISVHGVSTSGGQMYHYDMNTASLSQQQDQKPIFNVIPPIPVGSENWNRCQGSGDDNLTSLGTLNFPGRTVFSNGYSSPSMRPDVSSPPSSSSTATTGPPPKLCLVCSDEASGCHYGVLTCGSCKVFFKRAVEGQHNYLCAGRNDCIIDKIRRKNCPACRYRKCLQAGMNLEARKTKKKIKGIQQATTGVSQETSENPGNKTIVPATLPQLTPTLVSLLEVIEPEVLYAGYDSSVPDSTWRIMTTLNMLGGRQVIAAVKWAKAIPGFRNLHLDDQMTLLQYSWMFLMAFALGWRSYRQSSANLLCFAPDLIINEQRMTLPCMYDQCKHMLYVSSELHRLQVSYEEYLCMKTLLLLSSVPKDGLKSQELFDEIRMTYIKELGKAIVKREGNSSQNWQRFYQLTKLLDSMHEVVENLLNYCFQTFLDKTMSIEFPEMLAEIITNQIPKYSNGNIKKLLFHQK
smiles,measurement,setting,value
c1ccc2c(c1)cc1ccc3cccc4ccc2c1c34,Potency,[1],3.5 µM (active)
same,Potency,[2],inactive
same,Potency,[3],inactive
same,Potency,[4],inactive
same,Potency,[5],14 µM (active)
same,Potency,[6],inactive
same,outcome,[7],inactive
same,outcome,[8],inactive
same,Potency,[9],inactive
same,outcome,[10],inactive
same,outcome,[11],inactive
same,outcome,[12],inactive
same,Potency,[13],25 µM [fluorescent] (active)
Clc1c(Cl)c(Cl)c(Cl)c(Cl)c1Cl,activation,[1],-4.73% [at 8.3 µM]
same,activation,[2],3.25% [at 8.08 µM]
same,"activity change, negative = cytotoxicity",[3],-24.8% [at 8.08 µM]
same,"activity, negative = cytotoxicity",[4],8.7% [at 8.08 µM]
same,"activity change, negative = cytotoxicity",[14],3.14% [at 8.08 µM]
same,"fluorescence, % of fluorescein control",[6],-0.0433% [at 3.72 µM]
same,"fluorescence, % of triamterene",[15],-0.0308% [at 3.72 µM]
same,"fluorescence, % of fluorescent control",[7],-0.0042% [at 3.72 µM]
same,"fluorescence, % of fluorescent control",[9],-0.026% [at 3.72 µM]
same,activity change,[10],0.0009% [at 3.72 µM]
same,"fluorescence, % of fluorescent control",[11],0.029% [at 3.72 µM]
same,"fluorescence, % of Rose Bengal",[12],-0.0219% [at 3.72 µM]
same,"fluorescence, % of fluorescent control",[16],0.0528% [at 3.72 µM]
same,"fluorescence, % of fluorescein control",[17],-0.0548% [at 3.72 µM]
same,"fluorescence, % of fluorescent control",[18],-0.0163% [at 3.72 µM]
same,activation,[13],-0.383% [at 6.9 µM]
same,"activity change, negative = inhibition",[19],-10.3% [at 7.04 µM]
C[C@H]1[C@H](c2ccc(Cl)cc2)SC(=O)N1C(=O)NC1CCCCC1,Potency,[1],inactive
same,Potency,[2],inactive
same,Potency,[3],inactive
same,Potency,[4],inactive
same,Potency,[5],15.4 µM (active)
same,outcome,[20],inactive
same,Potency,[6],inactive
same,Potency,[15],inactive
same,outcome,[7],inactive
same,outcome,[8],inactive
same,Potency,[9],inactive
same,outcome,[11],inactive
same,outcome,[12],inactive
same,Potency,[16],inactive
same,Potency,[17],inactive
same,Potency,[18],inactive
same,Potency,[13],inactive
CO/N=C(\C(=O)OC)c1ccccc1CO/N=C(\C)c1cccc(C(F)(F)F)c1,Potency,[1],1.09 µM (active)
same,Potency,[2],inactive
same,Potency,[4],inactive
same,Potency,[14],21.7 µM (active)
same,Potency,[5],9.69 µM (active)
same,outcome,[20],inactive
same,Potency,[6],inactive
same,Potency,[15],inactive
same,outcome,[7],inactive
same,outcome,[8],inactive
same,Potency,[9],inactive
same,outcome,[11],inactive
same,outcome,[12],inactive
same,Potency,[16],inactive
same,Potency,[18],inactive
COC(=O)c1ccccc1S(=O)(=O)NC(=O)Nc1nc(C)nc(OC)n1,Potency,[1],inactive
same,Potency,[2],inactive
same,Potency,[3],inactive
same,Potency,[4],inactive
same,Potency,[14],inactive
same,Potency,[6],inactive
same,Potency,[15],inactive
same,outcome,[7],inactive
same,outcome,[8],inactive
same,Potency,[9],inactive
same,outcome,[11],inactive
same,outcome,[12],inactive
same,Potency,[16],inactive
same,Potency,[17],inactive
same,Potency,[18],inactive
CC(C)(C)c1ccc(OP(=O)(Oc2ccccc2)Oc2ccccc2)cc1,Potency,[1],inactive
same,Potency,[2],inactive
same,Potency,[3],inactive
same,Potency,[4],inactive
same,Potency,[5],9.75 µM (active)
same,outcome,[20],inactive
same,Potency,[15],inactive
same,outcome,[7],inactive
same,Potency,[9],inactive
same,outcome,[10],inactive
same,outcome,[11],inactive
same,outcome,[12],inactive
same,Potency,[16],inactive
same,Potency,[17],inactive
same,Potency,[18],inactive
N#Cc1ccc(N(CC(N)=O)CC(F)(F)F)cc1C(F)(F)F,Potency,[1],inactive
same,Potency,[2],inactive
same,Potency,[4],inactive
same,Potency,[14],inactive
same,outcome,[20],inactive
same,Potency,[6],inactive
same,Potency,[15],inactive
same,outcome,[8],inactive
same,Potency,[9],inactive
same,outcome,[11],inactive
same,outcome,[12],inactive
same,Potency,[16],inactive
same,Potency,[17],inactive
same,Potency,[18],inactive
Nc1ccccc1-c1ccccc1,Potency,[1],inactive
same,Potency,[2],inactive
same,Potency,[3],inactive
same,Potency,[14],inactive
same,outcome,[20],inactive
same,Potency,[6],inactive
same,Potency,[15],inactive
same,outcome,[7],inactive
same,outcome,[8],inactive
same,Potency,[9],inactive
same,outcome,[10],inactive
same,outcome,[11],inactive
same,outcome,[12],inactive
same,Potency,[16],inactive
same,Potency,[17],inactive
same,Potency,[18],inactive
same,Potency,[13],inactive
C#CC1(O)CCCCC1,Potency,[1],inactive
same,Potency,[2],inactive
same,Potency,[3],inactive
same,Potency,[4],inactive
same,Potency,[14],inactive
same,Potency,[6],inactive
same,Potency,[15],inactive
same,outcome,[7],inactive
same,outcome,[8],inactive
same,Potency,[9],inactive
same,outcome,[11],inactive
same,outcome,[12],inactive
same,Potency,[16],inactive
same,Potency,[17],inactive
same,Potency,[18],inactive
CC(=O)C(Cl)C(=O)N(C)C (configuration not stated),Potency,[1],inactive
same,Potency,[2],inactive
same,Potency,[4],inactive
same,Potency,[14],inactive
same,outcome,[20],inactive
same,Potency,[6],inactive
same,Potency,[15],inactive
same,outcome,[7],inactive
same,outcome,[8],inactive
same,Potency,[9],inactive
same,outcome,[11],inactive
same,outcome,[12],inactive
same,Potency,[16],inactive
same,Potency,[17],inactive
same,Potency,[18],inactive
N#Cc1c[nH]cc1-c1cccc2c1OC(F)(F)O2,Potency,[1],8.63 µM (active)
same,Potency,[2],inactive
same,Potency,[4],inactive
same,Potency,[14],5.45 µM (active)
same,Potency,[5],2.17 µM (active)
same,outcome,[20],inactive
same,Potency,[6],inactive
same,Potency,[15],inactive
same,outcome,[7],inactive
same,outcome,[8],inactive
same,Potency,[9],inactive
same,outcome,[10],inactive
same,outcome,[11],inactive
same,outcome,[12],inactive
same,Potency,[16],inactive
same,Potency,[17],inactive
same,Potency,[18],inactive
same,Potency,[19],9.77 µM (active)
[O]=[Cr][O][Cr]=[O],Potency,[1],inactive
same,Potency,[2],inactive
same,Potency,[3],inactive
same,Potency,[4],inactive
same,outcome,[20],inactive
same,Potency,[15],inactive
same,outcome,[7],inactive
same,outcome,[8],inactive
same,Potency,[9],inactive
same,outcome,[11],inactive
same,outcome,[12],inactive
same,Potency,[16],inactive
same,Potency,[17],inactive
same,Potency,[18],inactive
same,Potency,[13],inactive
same,Potency,[19],inactive
